Assay outcomes: PubChem, several laboratories
PrPC surface inh: inhibitors of human cell surface prion protein PrPC, primary screen, cell-based, TR-FRET; TR-FRET read-out; inhibition, % at 13.8 µM; 370,000 tested, 0.43% active; in the data active means inhibition above about 24%; further: 0% = median of the test wells and 100% = reference compound wells
Yp Topo-I inh: Yersinia pestis topoisomerase I inhibitors, primary screen, biochemical, cleavage product accumulation, plate reader, single point | DNA topoisomerase I (Yersinia pestis CO92) | Y. pestis Topo-I cleavage product accumulation | activity, % at 10 µM | 360,000 tested, 0.064% active | AID 504884, 2011; in the data active means activity above about 50%, passing the limit was not always enough
TcdB inh: TcdB glycohydrolase inhibitors, primary screen, biochemical, single point, plate reader; TcdB glycohydrolase enzymatic assay; inhibition, % at 9.99 µM; 350,000 tested, 0.24% active; AID 652162, 2013; in the data active means inhibition above about 10%
FBA Mtb inh: Mtb FBA enzyme inhibitors, primary screen, biochemical, fluorescence, strain H37Rv | inhibition, % at 1 µM | 360,000 tested, 2.3% active | Fructose-bisphosphate aldolase (Mycobacterium tuberculosis (strain ATCC 25618 / H37Rv)), … | AID 588726, 2011 | purified M. tuberculosis FBA, fluorescence read-out; in the data active means inhibition above about 27%;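 further: 0% = vehicle and 100% = reference inhibitor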
Target sequence (P9WQA3 whole entry, looked up): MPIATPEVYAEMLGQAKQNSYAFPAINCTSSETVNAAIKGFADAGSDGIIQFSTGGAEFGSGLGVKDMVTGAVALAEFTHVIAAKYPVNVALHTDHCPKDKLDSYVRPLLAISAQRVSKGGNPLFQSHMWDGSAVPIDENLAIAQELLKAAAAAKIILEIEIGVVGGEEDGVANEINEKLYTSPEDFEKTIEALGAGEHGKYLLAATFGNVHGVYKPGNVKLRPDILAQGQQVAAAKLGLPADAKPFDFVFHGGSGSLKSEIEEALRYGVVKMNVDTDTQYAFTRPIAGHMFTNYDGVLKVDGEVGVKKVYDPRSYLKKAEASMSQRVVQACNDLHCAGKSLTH
GDH-TPI inh: GDH-TPI coupling enzyme inhibitors, primary screen, artefact control for M. tuberculosis FBA inhibitor project, biochemical, absorbance, full deck; GDH-TPI coupled enzyme counterscreen, NADH absorbance; inhibition, % at 4.8 µM; 360,000 tested, 1.2% active; in the data active means inhibition above about 30%;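 further: 0% = DMSO wells and 100% = wells lacking the enzyme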
PrPC TRFRET cf: confirmation of inhibitors of cell surface human prion protein, confirmation, cell-based, TR-FRET; shares compounds with PrPC surface inh; cell surface PrPC level; inhibition, % at 13.8 µM; 1,500 tested, 65% active; AID 743200, 2013; in the data active means inhibition above about 25%
LD9 tox: cytotoxicity in LD9 cells, cytotoxicity control for cell surface PrPc inhibitor project, cell-based, luminescence, high throughput; shares compounds with PrPC surface inh; luminescence viability; inhibition, % at 13.8 µM; 1,500 tested, 29% active; AID 743201, 2013; in the data active means inhibition above about 9.5%
* = called active by the depositor; · = no result shown. Only some compounds are listed: those with a hit (about 3.2% of all), similar ones and a draw of the others.

SMILES	PrPC surface inh	Yp Topo-I inh	TcdB inh	FBA Mtb inh	GDH-TPI inh	PrPC TRFRET cf	LD9 tox
COc1ccccc1NC(=O)N1[C@H](CO)[C@@H](c2ccccc2)[C@@H]1C#N	·	·	0.6	·	·	·	·
C=C1C(C)C2C(Cc3ccccc3)NC(=O)C23OC(=O)/C=C/C(O)CCCC(C)C/C=C/C3C1O (configuration not stated)	25.7*	-8.6	1.0	0.0	5.2	16.7	14.1*
C=CCSc1nc(N)c(C#N)c(-c2ccccc2)c1C#N	51.1*	9.1	·	-1.0	8.9	9.8	-4.9
CNC[C@H]1Oc2ccc(NC(=O)CCCN(C)C)cc2C(=O)N([C@H](C)CO)C[C@@H]1C	·	·	0.5	·	·	·	·
Cn1nc(C(=O)N2CCN(c3ccc(Cl)cc3)CC2)c2c1-c1ccccc1S(=O)(=O)C2	-3.7	4.5	0.6	-2.2	8.2	·	·
COc1ccccc1NS(=O)(=O)c1cccc(NC(=O)Nc2ccc(Cl)cc2)c1	45.0*	-9.3	-11.1	-2.1	9.3	18.8	0.2
Cc1cc(C)n2c(-c3ccccc3Cl)nnc2n1	25.0*	2.2	·	13.1	3.3	5.0	1.5
O=C(Nc1ccc2c(c1)OCO2)c1cc(C2CCCCN2S(=O)(=O)c2cccs2)on1 (configuration not stated)	57.5*	6.9	0.9	-1.6	8.8	47.7*	2.3
COc1ccc(S(=O)(=O)N(C)C[C@@H]2Oc3ccc(NC(=O)Nc4c(C)noc4C)cc3CC(=O)N([C@H](C)CO)C[C@H]2C)cc1	·	·	0.6	·	·	·	·
Cc1cc(C)n2c(SCc3ccccc3Cl)nnc2n1	13.2	4.8	·	3.9	0.6	·	·
Nc1nc(NCCO)nc(NCc2ccccc2)c1[N+](=O)[O-]	·	4.7	·	-0.4	25.3	·	·
COCCn1c(=NC(=O)CCS(=O)(=O)c2ccccc2)sc2cc(C)ccc21	1.2	2.1	1.1	-0.5	2.4	·	·
C[C@@H]1CN([C@@H](C)CO)C(=O)c2cc(NS(=O)(=O)c3cccs3)ccc2O[C@H]1CN(C)Cc1ccc(Oc2ccccc2)cc1	·	·	-1.9	·	·	·	·
COc1ccc(-c2nc3ccccc3c(=O)[nH]2)cc1	-5.7	-0.8	0.7	3.8	-4.3	·	·
O=C(Nc1ccccc1)c1cc(C2CCCCN2S(=O)(=O)c2ccccc2)on1 (configuration not stated)	28.7*	-3.1	-6.7	1.9	-9.8	15.4	1.0
Cc1nonc1NC(=O)CSc1nc(C2CCCCC2)nc2ccccc12	50.1*	7.6	·	-1.4	1.0	53.5*	-12.5
CC(C)(C)C(=O)/C(=C/c1ccncc1)n1cncn1	34.1*	3.0	-1.0	0.8	-3.1	1.1	44.2*
C=C1C(=O)O[C@@H]2C[C@@H](C)[C@@H]3C=CC(=O)[C@@]3(C)[C@@H](OC(C)=O)[C@H]12	94.8*	·	1.8	·	·	103.8*	34.3*
N#C/C(=C/c1ccc(CNC(=O)C(=O)Nc2cc(Cl)cc(Cl)c2)o1)C(=O)NCc1cccnc1	1.6	3.4	0.8	0.4	-3.6	·	·
O=C(CCC1CCCN(C(=O)c2ccco2)C1)NCc1ccccc1F (configuration not stated)	-0.7	-6.2	0.4	1.6	26.8	·	·
C[C@@H]1CN([C@@H](C)CO)C(=O)c2cccc(NS(=O)(=O)c3ccc(F)cc3)c2O[C@H]1CN(C)C	·	·	-1.5	·	·	·	·
O=C(NC(NC(=S)Nc1ccccc1Cl)C(Cl)(Cl)Cl)c1cccc(Cl)c1 (configuration not stated)	24.6*	0.5	·	2.1	-0.8	39.6*	10.8*
Cc1cc(C)n(CC(=O)N2CCc3ccccc32)c(=O)c1C#N	-6.2	-2.1	-0.5	0.9	2.2	·	·
COC(=O)Cc1c(C)c2ccc(OCC(=O)N3CCCC3)c(C)c2oc1=O	27.6*	0.9	0.5	151.0*	21.6	27.6*	-5.1
